The values that follow come from the supplement of paper PMC6522484.

The test system of assay [1] is DLD1. Description: cell viability (CellTiter-Glo) relative to plate median (fraction of plate median); higher = more viable cells. As to conditions: 5 µM; treatment time 24 h; reporter: 7TFP. A digest of the protocol: (§1)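 Two independent replicates were averaged for each reported value. Library compounds were applied at a final 5 µM for 24 h to colorectal cancer cell lines stably expressing lentiviral TCF/Wnt firefly luciferase reporters. Firefly luciferase or CellTiterGlo luminescence from each well was normalised to the plate median.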
Background: ATP-based viability assays read luminescence as a measure of living cells.

In the next assay the test system is HCT116. The assay is described as above. The conditions noted are these: 5 µM; treatment time 24 h; reporter: TCF4/Wnt. An outline of the steps: as §1
Assay [2] deals with SW480. The assay is described as above. The conditions noted are these: 5 µM; treatment time 24 h; reporter: 7TFP. A digest of the protocol: as §1
Assay [3] relates to DLD1. Nature of the assay: TCF/Wnt firefly luciferase reporter signal relative to plate median (fraction of plate median); higher = higher Wnt reporter signal. As to conditions: 5 µM; treatment time 24 h; reporter: 7TFP. A digest of the protocol:
as §1

Assay [4] has as its system SW480. Described as above. As to conditions: 5 µM; treatment time 24 h; reporter: 7TFP. A digest of the protocol:
as §1

SMILES strings stand for the structures. ± gives the standard deviation of the averaged measurements.

Turning to `O=P1(N(CCCl)CCCl)NCCCO1` (stereo not given), the cell viability came to 1.03 ± 0.035 in the assay with DLD1 [1], 0.955 ± 0.015 in the assay with HCT116 and 0.959 ± 0.051 in the assay on SW480 [2]. Further, the “TCF/Wnt firefly luciferase reporter signal” value was found to be 1.1 ± 0.18 with DLD1 [3] and 0.92 ± 0.014 with SW480 [4].

In the case of `CC(C)=CCC[C@@H](C(=O)O)[C@H]1CC[C@@]2(C)C3=C(CC[C@]12C)[C@@]1(C)CC[C@H](O)C(C)(C)[C@@H]1CC3` [Trametenolic acid], the cell viability in the assay on DLD1 [1] came to 0.995 ± 0.022; in the assay with HCT116 it was 1.07 ± 0.071; in the assay on SW480 [2], 1.02 ± 0.028. In addition, the “TCF/Wnt firefly luciferase reporter signal” value in the assay on DLD1 [3] is 1.08 ± 0.085; with SW480 [4], 1.12 ± 0.13.

As to `N#Cc1nn(-c2c(Cl)cc(C(F)(F)F)cc2Cl)c(N)c1[S+]([O-])C(F)(F)F` (stereo not given), the cell viability turned out to be 1.02 ± 0.045 in the assay with DLD1 [1], 1.04 ± 0.028 in the assay with HCT116 and 1.005 ± 0.0071 in the assay with SW480 [2]. Further, the “TCF/Wnt firefly luciferase reporter signal” value in the assay on DLD1 [3] was determined as 1.01 ± 0.05; with SW480 [4], 1.015 ± 0.0071.

Regarding `CCCCCCCCCCCC[C@@H](O)[C@H]1CC[C@H]([C@H](O)CCCC[C@H](O)CCCCC[C@@H](O)CC2=CC(C)OC2=O)O1` (stereo not given in full) [annonacin], the cell viability amounted to 0.926 ± 0.076 with DLD1 [1], 0.933 ± 0.014 in the assay on HCT116 and 0.92 ± 0.092 with SW480 [2]. In addition, the “TCF/Wnt firefly luciferase reporter signal” value in the assay with DLD1 [3] came out at 0.987 ± 0.075; in the assay on SW480 [4], 0.923 ± 0.018.

Take `C[C@]12CCC(=O)C[C@@H]1CC[C@@H]1[C@@H]2CC[C@]2(C)C(=O)CC[C@@H]12` [5alpha-ANDROSTAN-3,17-DIONE]: the cell viability in the assay on DLD1 [1] turned out to be 0.895 ± 0.095; in the assay with HCT116 it was 1.07; in the assay on SW480 [2], 0.959 ± 0.052. For the same compound, the “TCF/Wnt firefly luciferase reporter signal” value was determined as 0.959 ± 0.086 with DLD1 [3] and 0.9525 ± 0.005 in the assay with SW480 [4].

In the case of `CC[C@@H](CO)NC(=O)[C@@H]1C=C2c3cccc4[nH]cc(c34)C[C@H]2N(C)C1`, the cell viability in the assay with DLD1 [1] worked out at 0.968 ± 0.045; with HCT116, 1.02 ± 0.028; with SW480 [2] it was 0.957 ± 0.054. In addition, the results for the “TCF/Wnt firefly luciferase reporter signal” value in the assay on DLD1 [3] and in the assay with SW480 [4] were 1.04 ± 0.028 and 1.075 ± 0.0071, respectively.

Consider `CC1=C2[C@H]3OC(=O)[C@@H](C)[C@@H]3CC[C@@]2(C)C=CC1=O`, for which the cell viability was determined as 1.08 ± 0.15 with DLD1 [1], 1.06 ± 0.078 in the assay on HCT116 and 1.03 ± 0.043 with SW480 [2]. In addition, the “TCF/Wnt firefly luciferase reporter signal” value with DLD1 [3] was 0.968 ± 0.026; in the assay on SW480 [4], 1.06 ± 0.12.

As to `C/C=C\C(=O)O[C@@H]1C[C@H]2O[C@@H]3C=C(C)C(=O)C[C@]3(C)[C@]1(C)[C@]21CO1` [Trichothecin], the cell viability in the assay on DLD1 [1] was 0.922 ± 0.018; in the assay with HCT116, 0.807 ± 0.025; in the assay with SW480 [2], 0.945 ± 0.023. The “TCF/Wnt firefly luciferase reporter signal” value turned out to be 0.733 ± 0.1 with DLD1 [3] and 0.832 ± 0.067 in the assay on SW480 [4].

As for `CN1[C@@H]2C[C@@H](OC(=O)[C@H](CO)c3ccccc3)C[C@H]1[C@@H]1O[C@@H]12`, the cell viability worked out at 1.04 ± 0.042 with DLD1 [1], 1.07 ± 0.042 in the assay with HCT116 and 0.99 ± 0.0099 in the assay with SW480 [2]. In addition, the results for the “TCF/Wnt firefly luciferase reporter signal” value in the assay with DLD1 [3] and with SW480 [4] were 1.02 ± 0.1 and 1.035 ± 0.0071, respectively.

In the case of `CC1C[C@H]2CC(=O)[C@H]3CCCN4CCC[C@H]2[C@]34C1.[O-][Cl+3]([O-])([O-])O` (stereo not given in full), the cell viability in the assay with DLD1 [1] came out at 0.97 ± 0.011; with HCT116, 1.01 ± 0.031; in the assay with SW480 [2] it was 0.933 ± 0.0042. Also, the “TCF/Wnt firefly luciferase reporter signal” value in the assay with DLD1 [3] came out at 1.1 ± 0.099; in the assay with SW480 [4], 1.1 ± 0.16.

Take `O=C1C=C2C=C[C@@H]3C[C@@]2(O1)[C@H]1CCCCN31`: the cell viability came to 1.1 ± 0.057 in the assay with DLD1 [1], 1.11 ± 0.064 in the assay on HCT116 and 1.02 ± 0.063 in the assay on SW480 [2]. Also, the “TCF/Wnt firefly luciferase reporter signal” value turned out to be 1.01 ± 0.023 in the assay on DLD1 [3] and 0.988 ± 0.013 with SW480 [4].

Turning to `Cl[C@H]1[C@H](Cl)[C@@H](Cl)[C@@H](Cl)[C@H](Cl)[C@H]1Cl`, the results for the cell viability with DLD1 [1], in the assay on HCT116 and with SW480 [2] were 1.05 ± 0.014, 1.035 ± 0.0071 and 1.04 ± 0.042, respectively. Moreover, the “TCF/Wnt firefly luciferase reporter signal” value with DLD1 [3] stood at 1.05 ± 0.05; in the assay on SW480 [4], 1.15 ± 0.05.

For `CC(=O)O[C@H]1C(=O)[C@@]2(C)[C@H]([C@H](OC(=O)c3ccccc3)[C@]3(O)C[C@H](O)C(C)=C1C3(C)C)[C@]1(OC(C)=O)CO[C@@H]1C[C@@H]2O`, the cell viability with DLD1 [1] stood at 0.951 ± 0.013; with HCT116, 1.04 ± 0.021; with SW480 [2], 0.9845 ± 0.0078. Moreover, the “TCF/Wnt firefly luciferase reporter signal” value in the assay on DLD1 [3] came out at 0.95 ± 0.028; with SW480 [4], 0.887 ± 0.076.
